The campaign covered roughly 52,000 compounds. About 1,700 (3.3%) were called active. Rule as the data show it: active = survival mostly below about 52% (no sharp cut-off); inactive = mostly above about 56%. The list comes from a sample in which actives are over-represented; it also holds similar structures and randomly drawn compounds.

This assay has as its system Wild type. The assay can be described thus: growth inhibition of S. aureus wild type versus tarO mutant, primary screen, teichoic acid synthesis inhibitors, RN4220, OD600 (AID 463173). The settings on record: S. aureus RN4220 wild type/DeltatarO growth, OD600, 18 h, active compounds read low, screened at 18.75 µg/mL (by protocol).
As for `Cc1cccc(N2CCN(C(=O)c3ccc4nc(N5CCC(C)CC5)sc4c3)CC2)c1C`, the survival was 1% (active).

In the case of `Cc1ccc2[nH]c(=O)c3cc(C(=O)N(C)c4ccc(Br)cc4)sc3c2c1`, the survival was 81% (inactive).

With `CCc1ccc(CNC(=O)CCn2nc(C)c3c(C)n(-c4ccccc4)nc3c2=O)cc1`, the survival was 65% (inactive).

Consider `COc1cccc(Cc2nc3ccccc3nc2SCC(=O)Nc2cccc(C)c2)c1`, for which the survival was 128% (inactive).

As for `COc1ccc(-c2nnn(CC(=O)N(CC3CCCO3)C(C(=O)NC3CCCCC3)c3cccs3)n2)cc1` (stereo not given), the survival is 103% (inactive).

With `COCCNC(=O)c1cc(-c2cccc(Cl)c2)on1`, the survival was 136% (inactive).

Turning to `CCCCCNC(=O)C(=O)NCC(c1ccc2c(c1)OCO2)N1CCOCC1` (stereo not given), the survival is 68% (inactive).

`N#Cc1c(-n2ncnc2-c2ccc(Br)cc2)sc2c1CCCCC2`: the survival is 2% (active).

`COc1ccc(CCNC(=O)c2nc(SCc3ccc(F)cc3)ncc2Cl)cc1OC`: the survival was 86% (inactive).

Take `CCOc1ccc(NCc2nc3ccccc3n2CCOc2ccc(C)cc2)cc1`: the survival was -20% (active).

With `CC1(C)CC2(C=CC(=O)CC2)CCO1` (stereo not given), the survival was 96% (inactive).

Regarding `COc1cccc(-c2ccc(-c3noc(-c4ccccc4Br)n3)c(OC)n2)c1`, the survival is 37% (inactive).

On to `Cc1ccc(OCc2nc3ccccc3n2Cc2ccccc2Cl)cc1`, for which the survival was 7% (active).

As to `CCCc1nc2sc3c(N4CCCCC4)ncnc3c2c2c1CCCC2`, the survival was 13% (active).

In the case of `c1cc2c(cc1CNC1CCCC1)OCO2`, the survival is 104% (inactive).

Turning to `CCCS(=O)(=O)NCCc1sc2nc(-c3ccc(Cl)cc3)nn2c1C`, the survival is 81% (inactive).

Consider `COC(=O)c1ccc(OC)c(CN2CCCN(Cc3ccc(C)cc3)S2(=O)=O)c1`, for which the survival is -3% (active).

Consider `Fc1ccc(C(Nc2ccccc2Cl)c2nnc(-c3ccccc3Cl)o2)cc1` (stereo not given), for which the survival is 89% (inactive).

With `COc1ccc(OCc2nc3ccccc3n2Cc2ccc(C(C)(C)C)cc2)cc1`, the survival is 0% (active).

Regarding `CCOC(=O)c1c(Nc2ccccc2)nnc(-c2ccccc2)c1-c1ccccc1`, the survival is 5% (active).

On to `CN1/C(=C2/SC(=O)N(Cc3ccccc3)C2=O)Sc2ccccc21`, for which the survival was 118% (inactive).

Turning to `Cc1ccccc1Nc1c(-c2ccccc2)nc2cccc(C)n12`, the survival was 73% (inactive).

On to `Cc1ccc2c(c1)-c1nc(-c3ccccc3)cc(-c3ccccc3)c1CO2`, for which the survival is 79% (inactive).

For `CCc1ccc(NC(=O)COC(=O)CCCC2=NS(=O)(=O)c3ccccc3N2)cc1`, the survival is 129% (inactive).

For the compound `Cc1cc(C)cc(NS(=O)(=O)c2ccc3c(c2)OCC(C(=O)N2CCCC2)O3)c1` (stereo not given), the survival is 78% (inactive).

For `CCN(C(=O)CSc1nnc(-c2ccc(Cl)cc2)o1)c1ccccc1`, the survival is 66% (inactive).

As to `O=C(Nc1cccc(C(F)(F)F)c1)c1cccs1`, the survival is 116% (inactive).

For `Cc1ccc2nc(NC(=O)CSc3nccn3Cc3ccc(F)cc3)sc2c1`, the survival is 80% (inactive).

With `COC(=O)c1ccc(CSc2nc3c([nH]c4ccccc43)c(=O)n2-c2cccc(Cl)c2)o1`, the survival is 71% (inactive).

For `COc1ccc(-c2nc(-c3ccccc3)c(-c3ccc(F)cc3)[nH]2)c(OC)c1C`, the survival is 15% (active).

With `CC1CCc2onc(C(=O)N3CCN(c4cccc(Cl)c4)CC3)c2C1` (stereo not given), the survival was 88% (inactive).

Take `Cc1ccc2nc(N3CCN(c4ccc(F)cc4)CC3)c3nnnn3c2c1`: the survival is 14% (active).

Regarding `COC(=O)c1sc2cccc(F)c2c1S(=O)(=O)Nc1cc(OC)cc(OC)c1`, the survival is 0% (active).

With `CCOc1ccc(-c2c(C)nn3c(C)c(C(=O)NCC(C)c4ccccc4)cnc23)cc1OCC` (stereo not given), the survival was 72% (inactive).

On to `Cc1ccc2sc(N3CCN(C(=O)C4COc5ccccc5O4)CC3)nc2c1C` (stereo not given), for which the survival was 148% (inactive).

As to `Cc1ccc(S(=O)(=O)c2nc(-c3ccco3)oc2SC(C)C)cc1`, the survival is 49% (inactive).

Regarding `CN(C)c1ccc(NC(=O)CSC2=Nc3ccccc3C3=NC(CC(=O)NCc4ccc5c(c4)OCO5)C(=O)N23)cc1` (stereo not given), the survival was 124% (inactive).

For `CCc1ccc(-n2nnc(-c3nsc(NC(=O)c4ccccc4Cl)n3)c2C)cc1`, the survival was 12% (active).

With `Cc1ccc(N(C(=O)c2cccc(C)c2)S(=O)(=O)c2ccc(Cl)cc2)cc1`, the survival is 65% (inactive).

Turning to `CC(C)NS(=O)(=O)c1ccc(OCC(=O)N2CCN(c3ccccc3F)CC2)cc1`, the survival was 89% (inactive).

Regarding `Cc1ccccc1CN1C(=O)c2ccccc2Sc2ccc(C(=O)N3CCCC3)cc21`, the survival was 85% (inactive).

Consider `CCOC(=O)c1ccc2ncc(C(=O)OCC)c(Nc3ccc(C)c(Br)c3)c2c1`, for which the survival was 72% (inactive).

`CCOc1ccc(Cn2c(CNS(=O)(=O)c3ccc([N+](=O)[O-])cc3)nc3cccnc32)cc1`: the survival was 87% (inactive).

Consider `Cc1oc(-c2ccccc2Cl)nc1CS(=O)CC(=O)N1CCN(c2cccc(C(F)(F)F)c2)CC1` (stereo not given), for which the survival was 129% (inactive).

For `Cc1ccc2cccc(NC(=O)c3cccc4c(Br)cccc34)c2n1`, the survival was 134% (inactive).

As for `COc1ccc(C(=O)Nc2cccc(-c3cn4ccsc4n3)c2)cc1OC`, the survival is 76% (inactive).

`O=C(Cn1cnc2onc(-c3ccc(F)cc3)c2c1=O)N1CCN(c2ccccc2F)CC1`: the survival was 71% (inactive).

For the compound `Cc1cccc(N2CCN(c3nc4ccccc4c4nnc(C)n34)CC2)c1C`, the survival is 98% (inactive).

As to `CN(C(=O)c1c[nH]c2ccc(S(=O)(=O)Nc3cccc(C(F)(F)F)c3)cc2c1=O)C1CCCCC1`, the survival was 71% (inactive).

On to `CCCCn1cc(S(=O)(=O)c2cc(C)ccc2C)c(=O)c2cc(F)c(F)cc21`, for which the survival was 83% (inactive).

Take `COc1cccc(N2CCN(C(=O)c3cnc4c(-c5ccccc5)c(C)nn4c3C)CC2)c1`: the survival was 76% (inactive).

For `CCOC(=O)C1CCC(CN(Cc2ccc(Cl)cc2)S(=O)(=O)c2cccc(Cl)c2C)CC1` (stereo not given), the survival is 82% (inactive).

As for `CNC(=S)N(CCN1CCOCC1)Cc1cc2cc(C)c(Cl)cc2[nH]c1=O`, the survival is 113% (inactive).

With `CCN1CCC(N(Cc2cccc(OC)c2)C(=O)Nc2cccc(C)c2C)CC1`, the survival was -3% (active).

On to `COc1ccc(CNC(=O)c2nc(S(=O)(=O)Cc3ccccc3)ncc2Cl)cc1`, for which the survival is 34% (inactive).

As for `CCOc1ccc(NC(=O)CCCn2c(C)c3cnn(-c4ccccc4)c(=O)c3c2C)cc1`, the survival was 89% (inactive).

In the case of `Cc1ccc(NC(=O)c2c(C)oc3ccc(O)c(CN4CCCCC4)c23)cc1`, the survival was 86% (inactive).

With `COc1ccc(-c2cc(C(F)(F)F)n3nc(C(=O)NCC45CC6CC(CC(C6)C4)C5)cc3n2)cc1`, the survival is 62% (inactive).

On to `CCOc1ccc(S(=O)(=O)n2nc(C)c(S(=O)(=O)N3CCCCC3)c2C)cc1`, for which the survival was 67% (inactive).

In the case of `CCC(=O)N1CCN(c2ccc(NC(=O)c3ccccc3)cc2)CC1`, the survival was 99% (inactive).

As for `NC1=NC(c2cccc(Cl)c2)n2c(nc3ccccc32)N1` (stereo not given), the survival is 97% (inactive).

As to `O=C(Nc1nc2ccc(F)cc2s1)c1nc(S(=O)(=O)Cc2ccccc2)ncc1Cl`, the survival was 27% (inactive).

Regarding `COc1ccc(NC(=O)CS(=O)CC(=O)Nc2cc(OC)ccc2OC)cc1` (stereo not given), the survival is 107% (inactive).

For `CCCN(C(=O)Cn1c(=O)oc2cc(Cl)ccc21)c1ccc(C(C)C)cc1`, the survival is 8% (active).

With `Cc1cccc(NC(=O)c2ccccc2)n1`, the survival is 107% (inactive).

For `COc1ccc(OCC(=O)NCCO)cc1`, the survival was 116% (inactive).

`COCCNC(=O)CCCn1c(SCC(=O)Nc2ccc(F)cc2)nc2c(sc3ccccc32)c1=O`: the survival was 103% (inactive).

As for `COc1ccc(CCNS(=O)(=O)c2ccc(F)c(C(=O)Nc3ccc(Cl)cc3)c2)cc1OC`, the survival is 126% (inactive).

Turning to `CC1=CC(C)(C)N(C(=O)Cc2ccccc2)c2ccccc21`, the survival was 126% (inactive).

As to `CCOC(=O)c1cnc2c(C)c(Cl)ccc2c1NCCc1ccc(OC)c(OC)c1`, the survival was 4% (active).

For `CN(C)C(=O)c1c(NC(=O)c2ccccc2F)sc2c1CCCC2`, the survival is 82% (inactive).

With `Cc1ccccc1C(=O)Nc1sc2c(c1C(=O)O)CCC(C(C)(C)C)C2` (stereo not given), the survival was 6% (active).

In the case of `CCCCN(C)C(=O)c1ccc2c(c1)N(Cc1cccc(Cl)c1)C(=O)c1ccccc1S2=O` (stereo not given), the survival is 124% (inactive).

In the case of `COc1ccc(-c2nc(SCC(=O)NC(C)CCc3ccccc3)n[nH]2)cc1` (stereo not given), the survival is -1% (active).

Regarding `Cc1ccc2nc(CSc3nnc(NC(=O)COc4ccccc4F)s3)cc(=O)n2c1`, the survival was 81% (inactive).

In the case of `Cc1cccc(CC(=O)NC2CC(=O)N(c3ccccc3)C2)c1` (stereo not given), the survival is -6% (active).

On to `CCn1nc(CC(=O)Nc2nnc(CC(=O)N3CCCC3)s2)c2ccccc2c1=O`, for which the survival is 95% (inactive).

Turning to `COc1cc(OC)c(NC(=O)c2cnn(-c3ccccc3)c2-n2cccc2)cc1Cl`, the survival is 80% (inactive).

Turning to `CCOc1ccccc1NC(=O)C(NS(=O)(=O)c1ccc2c(c1)CCC(=O)N2)c1ccccc1` (stereo not given), the survival was 76% (inactive).

Consider `CCCCSc1nc(-c2cccc(OC)c2)nc2c1Cc1c(CO)cnc(C)c1O2`, for which the survival was 86% (inactive).

On to `CCCCc1ccc(NC(=O)CSc2nc3ccccc3nc2N2CCCCC2)cc1`, for which the survival was 41% (inactive).

As for `Cc1ccccc1N(C)S(=O)(=O)c1nnc(NC(=O)c2ccccc2F)s1`, the survival is 33% (inactive).

Consider `O=C(Nc1nnc(C2CCCC2)s1)C1CC1`, for which the survival is 105% (inactive).

In the case of `COc1cccc(C(=O)Nc2ccc(-n3nncc3-c3ccc(Br)cc3)cc2)c1OC`, the survival was 143% (inactive).

Take `COc1ccc(OC)c(NC(=O)C2=C(C)C(=O)OC23CCCCCC3)c1`: the survival is 129% (inactive).

In the case of `CCC(Oc1ccccc1F)C(=O)N1CCC(c2nc3ccccc3s2)CC1` (stereo not given), the survival is -3% (active).

`Cc1cccc(CN2CCN(CC(=O)Nc3c(C)cccc3C)S2(=O)=O)c1`: the survival is 134% (inactive).

For `Cc1ccccc1C(=O)Nc1ccccc1-c1nc(-c2ccccc2)no1`, the survival is 95% (inactive).

With `CCCCN(CCCC)c1nc(-c2ccccc2)nc2ccccc12`, the survival was -3% (active).

As for `O=C(CSc1nc2c(c(=O)[nH]1)CCC2)Nc1cc(C(F)(F)F)ccc1Cl`, the survival is 85% (inactive).

These data come from PubChem BioAssay AID463173 (ICCB-Longwood Screening Facility, Harvard Medical School, 2010).
